Compound activity: PubChem, National Center for Advancing Translational Sciences (NCATS)
Pf growth 48h: inhibits P. falciparum growth in the first generation, 48 h; P. falciparum luciferase growth in erythrocytes, 48 h; Potency, µM (doses to about 28.7 µM), for inactives: at the top dose activity change, negative = inhibition, usual class: inhibitors; 310,000 tested, 5.9% active; AID 504832; note: % is set by controls: 0 for no effect and ±100 for the full control effect
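Firefly luciferase activity from engineered P. falciparum reports growth; inhibitors lower the luminescent signal. Cultures contained 2% hematocrit erythrocytes at 0.1% final parasitemia.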
Pf growth 96h: inhibits malaria parasite growth, 96 h | P. falciparum luciferase reporter growth, 96 h | Potency, µM (doses to about 28.7 µM), for the others: at the highest dose activity change, negative = inhibition, actives largely listed as inhibitors | 320,000 tested, 6.9% active; note: % is set by controls: 0 for no effect and ±100 for the full control effect
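Plates of compound plus infected erythrocytes (2% hematocrit, 0.05% parasitemia final) incubate 96 hours, 37 C, 5% CO2. Detection reagent added; reduced luminescence from the parasites' luciferase reporter flags inhibition.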
NS1 function inh: inhibitors of influenza NS1 protein function; 270,000 tested, 0.4% active; Potency, µM (doses to about 46.1 µM), for the others: at the highest dose activity, positive = more growth; AID 2326; calls by dose curve; note: actives are rising curves; nearly all actives have a fitted effect of over 50% in size
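Recovery from NS1-induced slow growth read by OD600 in budding yeast switched to galactose assay medium (pH 6.0, -URA) at 1:100 dilution. Compound 23 nl per well; the matching strain lacking NS1 serves as control.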
AMA1-RON2 inh: AMA1-RON2 (P. falciparum) interaction inhibition | 360,000 tested, 0.2% active | AlphaScreen AMA1-biotinylated RON2 peptide binding | Potency, µM (doses to about 58.2 µM), inactives show at the highest dose activity change, negative = inhibition, actives largely listed as inhibitors;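 note: 0% = vehicle wells and -100% = peptide control; nearly all actives have a fitted effect of over 45% in size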
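AMA1 (3D7) with his tag at 25 nM final met compounds first, then biotinylated RON2 peptide at 25 nM; detection used donor plus acceptor beads, 10 µg/mL apiece, read by AlphaScreen after 30 min at room temperature.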
Sm TGR block: S. mansoni TGR enzyme inhibition. Potency, µM (titrated, usually from 114 µM), without a hit: at the highest dose activity change, negative = inhibition, usual class: inhibitors. 360,000 tested, 3% active. AID 485364. Q962Y6. purified TGR, DTNB reduction, TNB absorbance 405 nm; note: % is set by controls: 0 for no effect and ±100 for the full control effect; nearly all actives have a fitted effect of over 60% in size
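Kinetic colorimetric format: TGR-catalysed, NADPH-driven DTNB reduction monitored via TNB absorbance. Enzyme dispensed at 20 nM; compound exposure 15 min at room temperature before reaction start.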
An asterisk follows results filed as active; ? = inconclusive; nt = not tested or not shown; [ ] = remark or other dose. An excerpt weighted towards active compounds, which were near 11% of everything screened. Unless noted, calls come from the whole dose curve; as a rule, active = well fitted curve in the direction sought with a large enough effect; inconclusive = small, poorly fitted or top-dose-only effect, or another doubt; inactive = no such curve, though single readings can be large; an effect the other way counts as inactive or inconclusive. Potency is the fitted concentration of half-maximal effect.

SMILES | Pf growth 48h | Pf growth 96h | NS1 function inh | AMA1-RON2 inh | Sm TGR block
CCc1ccc(C(=O)NC(=S)Nc2ccc3c(c2)OCCO3)cc1 | 183% | 8.3µM* | 17% | 9%[11.6 µM] | -25%
N#CC1=C(SCC(=O)Nc2ccccc2)NC(=O)CC1c1ccc(O)cc1 (centres undefined) | nt | 5.9µM* | -1% | -6% | 5%
O=C(COC(=O)c1cc(-c2ccc(Cl)s2)nc2ccccc12)NCc1ccco1 | -2% | nt | 15% | -1% | 7.9µM*
Cc1cc(/C=C(/C#N)C(=O)Nc2ccccc2)c(C)n1-c1cccnc1 | 80% | ? | -13% | -3% | -25%
CCOc1cccc(C(=O)Nc2ccc(NC(=O)c3ccccc3)c(C)c2)c1 | ? | 1% | -12% | -3% | -5%
CCC(C)(C)NC(=O)C(c1ccc(C)cc1)N(CC1CCCO1)C(=O)CCC(=O)Nc1ccccn1 (centres undefined) | ? | 12µM* | 18% | -6% | 2%
CCN(CC)C(NC(=O)c1ccccc1)C(=O)c1ccccc1 (centres undefined) | 4% | 10% | 4% | 0% | 79µM*
COc1cc2c(cc1OC)C(C(=O)Nc1ccc3c(c1)OCCO3)C(c1cccnc1)N(C)C2=O (centres undefined) | 7.4µM* | ? | -3% | -10% | 3%
Cc1ccc(C(C(=O)NC2CCCCC2)N2CCOCC2)cc1 (centres undefined) | 16% | 10µM* | 2% | -9% | -1%
CN(CC(=O)NCc1ccccc1Cl)S(=O)(=O)c1ccc2c(c1)c(=O)n(C)c(=O)n2C | nt | nt | nt | nt | -4%
CCC1C(=NO)C(CC)C(c2ccccc2)NC1c1ccccc1 (centres undefined) | 12µM* | -29% | -10% | -15% | nt
O=C1C(Cl)=C(NS(=O)(=O)c2ccc([N+](=O)[O-])cc2)C(=O)c2ccccc21 | ? | 5.2µM* | 1% | 0% | 0.89µM*
O=C(N/N=C/c1cc(Br)c(O)c(Br)c1)C1CC1 | 7% | 40% | 1% | 9% | -16%
CCOC(=O)N1CCC(=NNc2ncc(C(F)(F)F)cc2Cl)CC1 | 1% | 26% | nt | 33% | -7%
COc1cc(/C(C)=N/NC(=O)c2ccc(CSc3nncn3C)cc2)cc(OC)c1OC | -20% | 13µM* | nt | 17% | -5%
O=C(CCC(=O)N(CC(=O)NC1CCCCC1)CC1CCCO1)Nc1nccs1 (centres undefined) | -4% | 2% | 1% | 9% | -1%
CCOC(=O)CSc1nc2sc3c(c2c(=O)n1-c1ccccc1)CCN(C(C)C)C3 | 0%[0.00184 µM] | 0.83µM* | -2% | 20% | ?
CN(C)c1ccc(S(=O)(=O)N2CCCCC2)cc1NC(=O)CN1C(=O)NC2(CCCC2)C1=O | 13µM* | ? | nt | -4% | -8%
O=c1c2ccccc2[nH]c(=S)n1-c1ccc2c(c1)OCO2 | 12µM* | 10% | 10% | 82% | 0%
Cc1[nH]c2ccccc2c1/C=N/Nc1ccc(F)cc1F | ? | ? | 1% | nt | 50µM*
CCOc1ccc(C(=O)Nc2cccc(-n3cnnn3)c2)cc1OCC | ? | -20% | ? | 1% | -7%
CCCCn1c(N)c(N(CCOC)C(=O)CSCc2c(C)noc2C)c(=O)[nH]c1=O | ? | -11% | 2% | -9% | 79µM*
COc1cccc(NC(=O)C2C3C=CC4(O3)C2C(=O)N(CCCN2CCCCC2)C4C(=O)NC2CCCCC2)c1 (centres undefined) | 2% | ? | -2% | 0% | 2%
COc1cc(O)c(C(CC(=O)N2CCCCC2)c2cc(OC)c(OC)c(OC)c2)c(OC)c1 (centres undefined) | -19% | ? | -4% | 58% | -2%
COC(=O)c1c(C)[nH]c(C(=O)NCc2ccco2)c1C | 323% | 59% | nt | 0% | -5%
N#C/C(=C/c1cn(Cc2ccc(F)cc2)c2ccccc12)C(=O)Nc1cccc(Cl)c1 | nt | nt | nt | nt | 1%
COc1ccc(-c2cc(C(F)(F)F)n3ncc(C(=O)N(C)Cc4ccccc4)c3n2)cc1 | ? | ? | nt | 22% | -2%
COc1cc(OC)cc(C(=O)NC(=S)N(Cc2ccccc2)C(C)C)c1 | ? | ? | ? | 61% | ?
COc1ccccc1C#Cc1cnc2c(c1)C(=O)N([C@H](C)CO)C[C@H](C)[C@@H](CN(C)S(=O)(=O)c1cn(C)cn1)O2 | nt | nt | nt | -6% | nt
COc1cc(CNC(=O)c2cc(-c3cc(Cl)ccc3OC)n[nH]2)cc(OC)c1 | nt | nt | nt | -4% | nt
